Results: PubChem BioAssay
Active and inactive are the calls of the source.

Molecular target: Albumin (Bos taurus) (UniProt P02769)
Assay: bovine serum albumin binders on microarray, profiling panel, artefact control for SMM control protein annotation, biochemical, small-molecule microarray, Alexa647 label, 635/667 nm fluorescence (AID 1118);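 further: score merges 667 nm emission intensity and signal-to-noise per printed compound spot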
Settings: BSA-A647 binding, fluorescence 635 nm, higher = more signal

Sequence of Albumin (Bos taurus) (P02769 whole entry, looked up): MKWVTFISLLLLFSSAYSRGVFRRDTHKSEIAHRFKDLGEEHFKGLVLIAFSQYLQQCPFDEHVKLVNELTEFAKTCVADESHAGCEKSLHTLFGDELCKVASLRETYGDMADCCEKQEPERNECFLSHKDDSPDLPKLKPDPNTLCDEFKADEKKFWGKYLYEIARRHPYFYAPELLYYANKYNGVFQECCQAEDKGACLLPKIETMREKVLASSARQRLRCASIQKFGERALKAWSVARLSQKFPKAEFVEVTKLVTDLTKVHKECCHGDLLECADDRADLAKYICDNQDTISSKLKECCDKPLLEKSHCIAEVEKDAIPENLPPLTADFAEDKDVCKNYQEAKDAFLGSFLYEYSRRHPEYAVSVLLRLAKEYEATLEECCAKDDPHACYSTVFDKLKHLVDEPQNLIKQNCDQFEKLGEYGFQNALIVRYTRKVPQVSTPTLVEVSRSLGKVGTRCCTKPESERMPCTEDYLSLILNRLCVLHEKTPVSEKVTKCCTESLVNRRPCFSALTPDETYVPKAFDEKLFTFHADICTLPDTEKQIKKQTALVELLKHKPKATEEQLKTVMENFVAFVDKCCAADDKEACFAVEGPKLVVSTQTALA

Compound	composite z-score
CCCN1C(=O)[C@@]2(CCS(=O)(=O)c3ccccc3)N=C(c3ccc(OCCCO)cc3)O[C@H]2c2ccccc21	-0.676
O=C(O)[C@@H]1Cc2c([nH]c3ccccc23)[C@@H](c2ccccc2)N1	0.118
C[C@@H]1CC[C@H]2C(=O)N3CCC[C@H]3C(=O)N2[C@H]1c1ccc(Br)cc1	-0.295
CCC#CCN(Cc1ccccc1Br)[C@H](/C=C/c1ccccc1)[C@@H](O)Cc1ccccc1	-0.904
[N-]=[N+]=NCc1ccccc1C[C@]1(C(N)=O)N=C(c2ccc(OCCCO)cc2)O[C@H]1c1ccccc1CN=[N+]=[N-]	1.05
C=CCC(OC(C)=O)[C@@H]1[C@@H](N(Cc2ccc(-c3ccccc3)cc2)C(=O)c2ccc(-c3ccccc3)cc2)c2cc(OCCCO)ccc2N1C(=O)Cc1ccc(OC)cc1 (stereo not given in full)	0.4
O=C1C[C@@](C(=O)NC2CC2)(c2ccc([N+](=O)[O-])cc2)[C@@H](c2ccc(CO)cc2I)N1CC12CC3CC(CC(C3)C1)C2	-0.344
Cc1ccc(N2C(=O)c3ccccc3[C@@H](C(=O)NCC(F)(F)F)[C@@H]2c2ccc(CO)cc2)nc1	-0.0791
C=CC[C@]1(C(=O)O)N=C(c2ccc(OCCCO)cc2)O[C@H]1c1ccccc1	0.769

Test system: not listed separately
Assay: small-molecule microarray binders of probe aXIP, primary screen, biochemical, NeuroSMM set, 635/667 nm fluorescence (AID 1119);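 further: probe is the protein aXip251-270 applied at 1 µg/mL to compound-printed slides; binding of probe to printed compounds measured as 667 nm fluorescence plus signal to noise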
Settings: higher = more signal, called active from +8 up or from −8 down

Compound	composite Z-score
COc1ccc(CCN2C(=O)[C@@]3(c4ccc([N+](=O)[O-])cc4)CC(=O)N(CC45CC6CC(CC(C6)C4)C5)[C@@H]3c3ccc(CO)cc32)cc1	0.653 (inactive)
C=CCN1C(=O)[C@@]2(Cc3ccccc3)N=C(c3ccc(OCCCO)cc3)O[C@H]2c2ccccc21	1.06 (inactive)
CN1CCC(CCCO)=CC1C1CC1 (stereo not given)	3.24 (inactive)
CC(C)N1CC=CC23O[C@@H]4/C=C\CCCOC(=O)C4[C@H]2C(=O)N(CCCCCO)[C@@H]3C1=O (stereo not given in full)	-0.0102 (inactive)
COCCOC(=O)N1C(=O)[C@@]2(c3cc(C#CCC(C(=O)OC)C(=O)OC)ccc31)[C@H](C(=O)N1CCN(c3ncccn3)CC1)[C@H]1C(=O)O[C@H](c3ccccc3)[C@H](c3ccccc3)N1[C@@H]2c1ccc(O)cc1	0.394 (inactive)
CCC(=O)[C@]12O[C@@]3([C@@H]4C(=O)OCC[C@@H]41)N(Cc1ccccc1)C(C)=C(C(=O)OC)[C@@H](c1ccccc1)N3C2=O	-0.428 (inactive)
COC(=O)[C@@]1(Cc2ccc(OC)cc2)[C@H]2c3cc(C(=O)N(C)C)n(Cc4ccc(C)c(F)c4F)c3C[C@H]2CN1C(=O)c1ccccc1	0.0888 (inactive)
COc1cc(CO)cc(I)c1O[C@H]1C=C(C(=O)NCCO)C[C@@H](NCCc2c[nH]c3ccccc23)[C@@H]1O	0.256 (inactive)
Cc1ccc(N2C(=O)c3ccccc3[C@](C)(C(=O)O)[C@@H]2c2ccc(CO)cc2)nc1	-0.313 (inactive)
COC(=O)[C@@]1(Cc2ccccc2)[C@H]2c3cc(C(=O)N4CCCC4)n(CCN4CNCC4=O)c3C[C@H]2CN1C(=O)c1ccccc1	0.0178 (inactive)
CO[C@@H]1COC(=O)[C@H](C)NC(=O)CC=C[C@@H](C)[C@H](OC)COC(=O)[C@H](C)NC(=O)CC=C[C@H]1C	0.137 (inactive)
C=C(COC)/C(=C/C[C@@H](OC(C)=O)c1cccc(OCCO)c1)c1cc(C(=O)OC)ccc1OC	-0.574 (inactive)
CCOC(=O)C[C@H]1[C@H](OC(=O)c2ccccc2-c2ccccc2)[C@@H](NC(=O)c2ccc(-c3ccccc3)cc2)c2cc(OCCCO)ccc2N1C(=O)Cc1ccc(OC)cc1	0.0368 (inactive)
[N-]=[N+]=NCc1ccccc1C[C@]1(C(=O)N2CCCCC2)N=C(c2ccc(OCCCO)cc2)O[C@H]1c1ccccc1CN=[N+]=[N-]	0.375 (inactive)
CO[C@H]1COC(=O)[C@@H](OCc2ccccc2)C=C[C@H](C)[C@@H](OC)COC(=O)[C@H](OCc2ccccc2)C=C[C@@H]1C	-0.738 (inactive)
COCCOC(=O)N1C(=O)[C@@]2(c3cc(C#CCNC(N)=O)ccc31)[C@H](c1ccc(OCCO)cc1)N1[C@H](c3ccccc3)[C@H](c3ccccc3)OC(=O)[C@H]1[C@@H]2C(=O)Nc1nc2ccccc2s1	-0.0202 (inactive)
CCOC(=O)C1=CC[C@@H](c2ccc(-c3ccc(OCc4ccccc4)cc3)c(OC)c2)N(S(=O)(=O)c2ccc(C)cc2)[C@H]1c1ccccc1	1.53 (inactive)
Cc1ccc(S[C@]2(C(=O)O)CC(=O)N(Cc3ccccc3)[C@@H]2c2ccc(CO)cc2)cc1	1.28 (inactive)

Compound	composite Z-score
Cc1ccc(S[C@]2(C(=O)NC(C)C)CC(=O)N(Cc3cc(C(F)(F)F)cc(C(F)(F)F)c3)[C@@H]2c2ccc(CO)cc2I)cc1	0.0296 (inactive)
CO[C@@H]1COC(=O)[C@H](COCc2ccccc2)NC(=O)CC=C[C@@H](C)[C@H](OC)COC(=O)[C@H](COCc2ccccc2)NC(=O)CC=C[C@H]1C	-0.14 (inactive)
CCC1=C2CN(Cc3ccccc3Br)[C@@H]([C@@H](O)Cc3ccccc3)C2C=CCC1 (stereo not given in full)	1.22 (inactive)
COCCOC(=O)N1C(=O)[C@@]2(c3cc(C#CCC(C(=O)OC)C(=O)OC)ccc31)[C@H](c1ccccc1OCCO)N1[C@H](c3ccccc3)[C@H](c3ccccc3)OC(=O)[C@H]1[C@@H]2C(=O)N1CCCCCCC1	2.67 (inactive)
CO[C@@H]1COC(=O)[C@@H]2CCCN2C(=O)CC=C[C@@H](C)[C@H](OC)COC(=O)[C@@H]2CCCN2C(=O)CC=C[C@H]1C	-0.286 (inactive)
C=C(COC)/C(=C/C[C@H](OC(C)=O)c1ccc(OCCO)cc1)c1cnc2ccccc2c1	-0.0473 (inactive)
CC(=O)Nc1ccc([C@H]2[C@H](C)CC[C@H]3C(=O)N4[C@@H](CC[C@@H](C)[C@@H]4c4ccc(NC(C)=O)cc4)C(=O)N32)cc1	-0.222 (inactive)
CN(C)CCCC[C@@H]1NC(=O)[C@@H]2C[C@H](C(=O)O)[C@H](c3ccc(O)cc3)N2C1=O	0.361 (inactive)
C[C@@H]1CC[C@H]2C(=O)N3[C@@H](CC[C@@H](C)[C@@H]3c3cccc(N4CCOCC4)c3)C(=O)N2[C@H]1c1cccc(Br)c1	0.307 (inactive)
CCCN1C(=O)[C@@]2(CCS(=O)(=O)c3ccccc3)N=C(c3ccc(OCCCO)cc3)O[C@H]2c2ccccc21	-0.113 (inactive)
O=C(O)[C@@H]1Cc2c([nH]c3ccccc23)[C@@H](c2ccccc2)N1	0.756 (inactive)
C[C@@H]1CC[C@H]2C(=O)N3CCC[C@H]3C(=O)N2[C@H]1c1ccc(Br)cc1	0.734 (inactive)
CCC#CCN(Cc1ccccc1Br)[C@H](/C=C/c1ccccc1)[C@@H](O)Cc1ccccc1	0.12 (inactive)
[N-]=[N+]=NCc1ccccc1C[C@]1(C(N)=O)N=C(c2ccc(OCCCO)cc2)O[C@H]1c1ccccc1CN=[N+]=[N-]	-0.469 (inactive)
C=CCC(OC(C)=O)[C@@H]1[C@@H](N(Cc2ccc(-c3ccccc3)cc2)C(=O)c2ccc(-c3ccccc3)cc2)c2cc(OCCCO)ccc2N1C(=O)Cc1ccc(OC)cc1 (stereo not given in full)	0.344 (inactive)
O=C1C[C@@](C(=O)NC2CC2)(c2ccc([N+](=O)[O-])cc2)[C@@H](c2ccc(CO)cc2I)N1CC12CC3CC(CC(C3)C1)C2	0.381 (inactive)
Cc1ccc(N2C(=O)c3ccccc3[C@@H](C(=O)NCC(F)(F)F)[C@@H]2c2ccc(CO)cc2)nc1	0.352 (inactive)
C=CC[C@]1(C(=O)O)N=C(c2ccc(OCCCO)cc2)O[C@H]1c1ccccc1	0.523 (inactive)
